{"source": "PubChem BioAssay (EPA / NIEHS)", "note": "Records with an inconclusive call do not appear. Activity calls are given as the source filed them. The calls were made as follows: active = hit-call score of the fitted dose curve at least 0.9, where 1 is the maximum; inconclusive = response in the unintended direction; inactive = score below 0.9."}
{"read-out": "Broad substrate specificity ATP-binding cassette transporter ABCG2 (Homo sapiens) (UniProt Q9UNQ0)", "experiment": "CLD_ABCG2_24hr: CellzDirect (CLD) Gene Expression Assay for ABC Transporter (ABCG2) at 24 hours (AID 2283685)", "description": "CLD_24hr is a cell-based, multiplexed-readout assay that uses hepatocyte, a human liver primary cell, with measurements taken at 24 hours after chemical dosing in a 96-well plate.CLD_ABCG2_24hr is one of 16 assay component(s) measured or calculated from the CLD_24hr assay. It is designed to make measurements of mRNA induction, a form of inducible reporter, as detected with chemiluminescence signals by Quantitative Nuclease Protection Assay (qNPA) technology.Data from the assay component CLD_ABCG2_24hr was analyzed at the endpoint, CLD_ABCG2_24hr, in the positive analysis fitting direction relative to DMSO as the negative control and baseline of activity. Using a type of inducible reporter, gain-of-signal activity can be used to understand changes in the reporter gene as they relate to the gene ABCG2. Furthermore, this assay endpoint can be referred to as a primary readout. To generalize the intended target to other relatable targets, this assay endpoint is annotated to the transporter intended target family, where subfamily is ABC transporter.\nHuman hepatocyte cultures were treated daily for two consecutive days with fresh dosing solutions containing appropriate concentrations of the 320 ToxCast chemicals (chemical identities were blinded to CellzDirect and other ToxCast collaborators), vehicle control (0.2% DMSO), and positive control inducers as summarized in Table 1. Due to the large number of treatment groups and chemicals examined, the ToxCast chemicals were divided into two groups (spanning two independent cultures of hepatocytes from separate donor preparations (Hu778: ToxCast plates 1 and 2; Hu776: ToxCast plates 3 and 4). Each preparation of human hepatocyte cultures was treated with respective vehicle control, medium only control, set of six positive controls/reference chemicals for the five hepatic receptor pathways, and a subset of eight of the ToxCast chemicals (indoxacarb, pyrithiobac-sodium, norflurazon, cyhalofop-butyl, methomyl, thiram, acetochlor, and propiconazole). These replicate data, coupled with internal replicates designed within the blinded ToxCast chemical library, provided additional data to evaluate interindividual differences between hepatocyte preparations and their potential impact on chemical profiles.Cell morphology and integrity were evaluated using phase-contrast microscopy as an indicator of hepatocyte cell health (Tyson & Green, 1987). Cultures for each treatment group (i.e., media, vehicle [0.2% DMSO], positive control inducers [multiple concentrations], and the ToxCast chemicals [multiple concentrations]) were observed and cell morphology was assessed relative to vehicle control cultures at each harvest time point (0, 6, 24, or 48 h). […] Images were evaluated at the conclusion of the study to assess changes in cell integrity and account for the effects of chemical exposure on uncharacteristic changes in concentration-dependent gene expression profiles. The results from these determinations of apparent cytotoxicity were annotated (yes/no) alongside the corresponding qNPA data for reference.At the conclusion of each treatment period, hepatocyte cultures (96-well) were washed with 1 volume of HBSS, lysed by addition of 25 ul ArrayPlate lysis buffer (HTG, Tucson, AZ), and 70 ul/well of Denaturation Oil, denatured by incubation at 95C for 10 min, and frozen at approximately -70C until analysis by nuclease protection assay (qNPA) (Roberts et al., 2007). For qNPA analysis, cell lysates were thawed at 50C for approximately 30 min, qNPA probes were added, and samples were incubated at 95C for 10 min to begin the detection process by denaturing the target RNA, dissociating the duplexes and secondary structure hybridization. At the conclusion of the hybridization period, S1 nuclease reagent was added to each sample to digest all nonprotected nucleotides at 50C for 60-90 min. […]"}
{"smiles": "ClC1C(Cl)C(Cl)C(Cl)C(Cl)C1Cl", "note": "(centres undefined)", "outcome": "inactive"}
{"smiles": "COC(=O)c1ccccc1S(=O)(=O)NC(=O)N(C)c1nc(C)nc(OC)n1", "outcome": "inactive"}
{"smiles": "CC(C)N(C(=O)COc1nnc(C(F)(F)F)s1)c1ccc(F)cc1", "outcome": "inactive"}
{"smiles": "O=C(NC(=O)c1c(F)cccc1F)Nc1ccc(OC(F)(F)C(F)OC(F)(F)F)c(Cl)c1", "note": "(centres undefined)", "outcome": "inactive"}
{"smiles": "Cc1cc(C)nc(NC(=O)NS(=O)(=O)c2ccccc2C(=O)OC2COC2)n1", "outcome": "inactive"}
{"smiles": "CCCN(CCC)c1c([N+](=O)[O-])cc(C(F)(F)F)cc1[N+](=O)[O-]", "outcome": "inactive"}
{"smiles": "CCS(=O)(=O)c1cccnc1S(=O)(=O)NC(=O)Nc1nc(OC)cc(OC)n1", "outcome": "inactive"}
{"smiles": "C[C@H]1[C@H](c2ccc(Cl)cc2)SC(=O)N1C(=O)NC1CCCCC1", "outcome": "inactive"}
{"smiles": "O=C1c2ccccc2C(=O)N1SC(Cl)(Cl)Cl", "outcome": "inactive"}
{"smiles": "COC(=O)c1ccccc1S(=O)(=O)NC(=O)Nc1nc(C)nc(OC)n1", "outcome": "inactive"}
{"smiles": "CCOCN(C(=O)CCl)c1c(C)cccc1CC", "outcome": "inactive"}
{"smiles": "O=[N+]([O-])/N=C1\\NCCN1Cc1ccc(Cl)nc1", "outcome": "inactive"}
{"smiles": "CCN(CC)C(=O)SCc1ccc(Cl)cc1", "outcome": "inactive"}
{"smiles": "[2H]C1([2H])[n+]2ccccc2-c2cccc[n+]2C1([2H])[2H]", "outcome": "inactive"}
{"smiles": "CC(C)(C)C(O)C(Oc1ccc(Cl)cc1)n1cncn1", "note": "(centres undefined)", "outcome": "inactive"}
{"smiles": "CCC(C)(C)C(=O)OC1=C(c2ccc(Cl)cc2Cl)C(=O)OC12CCCCC2", "outcome": "inactive"}
{"smiles": "CCOc1nc(NC)nc(NC(=O)NS(=O)(=O)c2ccccc2C(=O)OC)n1", "outcome": "inactive"}
{"smiles": "O=S1OCC2C(CO1)C1(Cl)C(Cl)=C(Cl)C2(Cl)C1(Cl)Cl", "note": "(centres undefined)", "outcome": "inactive"}
{"smiles": "O=C(O)CCCOc1ccc(Cl)cc1Cl", "outcome": "inactive"}
{"smiles": "O=C(O)C(F)(F)C(F)(F)C(F)(F)C(F)(F)C(F)(F)C(F)(F)C(F)(F)F", "outcome": "inactive"}
{"smiles": "O=[N+]([O-])c1c(Cl)c(Cl)c(Cl)c(Cl)c1Cl", "outcome": "inactive"}
{"smiles": "N#Cc1c(Cl)c(Cl)c(Cl)c(C#N)c1Cl", "outcome": "inactive"}
{"smiles": "CCOC1Oc2ccc(OS(C)(=O)=O)cc2C1(C)C", "note": "(centres undefined)", "outcome": "inactive"}
{"smiles": "N#CN", "outcome": "inactive"}
{"smiles": "CCCN(CCOc1c(Cl)cc(Cl)cc1Cl)C(=O)n1ccnc1", "outcome": "inactive"}
{"smiles": "COP(=S)(OC)Oc1ccc([N+](=O)[O-])cc1", "outcome": "inactive"}
{"smiles": "CNC(=O)Oc1ccccc1OC(C)C", "outcome": "inactive"}
{"smiles": "C#CCN1C(=O)COc2cc(F)c(N3C(=O)C4=C(CCCC4)C3=O)cc21", "outcome": "inactive"}
{"smiles": "O=S(=O)(O)C(F)(F)C(F)(F)C(F)(F)C(F)(F)C(F)(F)C(F)(F)C(F)(F)C(F)(F)F", "outcome": "inactive"}
{"smiles": "COc1cc(OC)nc(NC(=O)NS(=O)(=O)c2cc(NC=O)ccc2C(=O)N(C)C)n1", "outcome": "inactive"}
{"smiles": "CC[C@H](C)[C@H]1O[C@]2(C=C[C@@H]1C)C[C@@H]1C[C@@H](C/C=C(\\C)[C@@H](O[C@H]3C[C@H](OC)[C@@H](O[C@H]4C[C@H](OC)[C@@H](O)[C@H](C)O4)[C@H](C)O3)[C@@H](C)/C=C/C=C3\\CO[C@@H]4[C@H](O)C(C)=C[C@@H](C(=O)O1)[C@]34O)O2", "note": "(tested in a mixture with another compound)", "AC50": "4.64 µM (active)"}
{"smiles": "CC(C)(C)C(O)/C(=C\\c1ccc(Cl)cc1Cl)n1cncn1", "note": "(centres undefined)", "outcome": "inactive"}
{"smiles": "OCCOc1ccccc1", "outcome": "inactive"}
{"smiles": "O=C(O)COc1ccc(Cl)cc1Cl", "outcome": "inactive"}
{"smiles": "COP(=O)(OC)OC=C(Cl)Cl", "outcome": "inactive"}
{"smiles": "CN1CSC(=S)N(C)C1", "outcome": "inactive"}
{"smiles": "Clc1ccccc1-c1nnc(-c2ccccc2Cl)nn1", "outcome": "inactive"}
{"smiles": "CC(C)OC(=O)Nc1cccc(Cl)c1", "outcome": "inactive"}
{"smiles": "COc1nn(CSP(=S)(OC)OC)c(=O)s1", "outcome": "inactive"}
